High-throughput results as filed in PubChem BioAssay.
Epigenetic reg – Quantitative High-Throughput Screen for Regulators of Epigenetic Control; murine LDR cells, GFP reporter derepression, 30 h; Potency, µM (doses to about 53.9 µM), usual class: activators; 280,000 compounds, 0.2% hits; AID 1865, 2009; note: nearly all actives have a fitted effect of over 60% in size
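Murine LDR cells carrying a silenced, genomically integrated CMV-driven GFP reporter were exposed to compound for 30 hours at 37 C. After PBS washes, GFP-positive cells (20–120 um objects) were counted by laser-scanning microplate cytometry.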
ClpP mod – qHTS Assay for Activators of ClpP. purified B. subtilis ClpP, FRET peptide cleavage, 20 min. Potency, µM (highest dose often 57.5 µM). 340,000 compounds, 1.9% hits. AID 651965, 2013; active = well fitted falling curve with a large enough effect; inconclusive = small, poorly fitted or top-dose-only effect; inactive = no such curve, though single readings can be large or run the other way; note: the source files actives as falling curves though it sought activators and does not explain the sign; nearly all actives have a fitted effect of over 65% in size
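Buffer: 100 mM Tris/HCl pH8, 100 mM KCl, 0.05% low protease BSA, 2.5% glycerol, 0.01% Tween-20. ClpP 10 microg/mL final; 20 min RT; delta FRET normalized to ADEP and DMSO controls.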
Gal4-VP16 FLuc – VP16 counterscreen qHTS for inhibitors of ROR gamma transcriptional activity; Drosophila S2 Gal4-VP16 UAS-luciferase, luminescence, 20 h; Potency, µM (titrated, usually from 53.6 µM), usual class: inhibitors; 310,000 compounds, 3.5% hits;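 note: Gal4-VP16 expression switched on by copper sulfate through the metallothionein promoter; nearly all actives have a fitted effect of over 50% in size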
Sfp inh – qHTS Assay for Inhibitors of Bacillus subtilis Sfp phosphopantetheinyl transferase (PPTase) | 4'-phosphopantetheinyl transferase ffp (Bacillus subtilis), Q9F4F7 | Biochemical Sfp PPTase activity, qHTS | Potency, µM, most hits filed as inhibitors | 310,000 compounds, 3.5% hits | AID 1490, 2009;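 note: the enzyme is Sfp with the accession as filed and its product quenches rhodamine fluorescence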
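Compounds were incubated with enzyme (final 15 nM) for 15 min at room temperature before substrate addition started the reaction. Fluorescence at 525 nm excitation, 598 nm emission was recorded immediately and after 30 minutes.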
RORg inh – qHTS for inhibitors of ROR gamma transcriptional activity; Nuclear receptor ROR-gamma (Mus musculus), P51450; Potency, µM (titrated, usually from 53.6 µM), most hits filed as inhibitors; 310,000 compounds, 5.4% hits; Drosophila S2 Gal4-RORgamma UAS-luciferase reporter, 20 h; AID 2551, 2010; note: nearly all actives have a fitted effect of over 60% in size
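A Gal4/UAS one-hybrid system in insect cells: metallothionein-promoter Gal4–ROR gamma fusion plus Photinus luciferase reporter. Copper sulfate 700 uM final, 20 hr ambient incubation, luminescent detection after 10 min with reagent.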
PINK1 expr mod – A Quantitative High throughput Screen to Identify Chemical Modulators of PINK1 Expression; PINK1 immunofluorescence, high-content cytometry, 24 h; Potency, µM (titrated, usually from 76.6 µM), actives largely listed as activators; 410,000 compounds, 0.2% hits; AID 624263, 2012; active = well fitted activation curve with a large enough effect; inconclusive = small, poorly fitted or top-dose-only effect; cell line not stated here; note: nearly all actives have a fitted effect of over 65% in size
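PINK1 protein level read as immunofluorescence by microplate cytometer in a fixed, stained stable cell line after 24 h exposure to five compound concentrations, with CCCP as control.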
Hits are given with their value; 0 = inactive; ? = inconclusive; - = not tested or not shown; [ ] = another dose, or the depositor's remark. This is a sample that favours compounds with a hit; in the whole collection about 8.1% have one here. Unless noted, calls come from the whole dose curve; as a rule, active = well fitted curve in the direction sought with a large enough effect; inconclusive = small, poorly fitted or top-dose-only effect, or another doubt; inactive = no such curve, though single readings can be large; an effect the other way counts as inactive or inconclusive.

SMILES	Epigenetic reg	ClpP mod	Gal4-VP16 FLuc	Sfp inh	RORg inh	PINK1 expr mod
Cc1ccc(C)c(NC(=S)/C(=C(\[O-])c2ccc(OC(F)F)cc2)[n+]2ccccc2)c1	0	-	0	?	0	0
CC(C)(C)OC(=O)[C@H](Cc1ccccc1)NC(=O)c1nc[nH]c1C(=O)N1CCN(C(=O)OC(C)(C)C)CC1	-	0	?	0	11.2µM	0
COC(C(=O)N/N=C(\C)CC(=O)Nc1ccc(N(C)C)cc1)c1ccccc1 (stereo not drawn)	0	-	0	0	13µM	0
CC(C)(C)c1ccc(C(=O)NC(=S)NNC(=O)COc2ccccc2)cc1	-	0	2.8µM	0	2.5µM	0
CC(=O)c1c(C)[nH]c(C2=NNC(=NC(C)(C)C)SC2)c1C	0	-	?	22µM	?	0
O=C1C(Cl)=C(NCCN2CCCCC2)C(=O)c2ccccc21	0	0	?	0	10µM	0
Cc1cc(C)c(S(=O)(=O)N2CCCCC2CCNC(=O)C(=O)NCc2ccco2)c(C)c1 (stereo not drawn)	-	14.1µM	-	-	-	0
O=C(NCc1ccc(F)cc1)C(=O)NCC(c1cccs1)S(=O)(=O)c1cccs1 (stereo not drawn)	0	0	-	-	-	0
NC1(C(=O)O)CCC1	0	-	0	?	0	-
CCOc1ccc(-c2[nH]ncc2-c2ccc(Cl)cc2)c(O)c1	-	0	?	0	11µM	0
CCSc1nnc(NC(=O)Nc2cccc(C)c2)s1	0	-	0	0	0	12.6µM
NC1=C(c2ccc([N+](=O)[O-])cc2)C(=O)CO1	0	-	0	0	0	0
COCC(C)NC(=O)c1cc2c(=O)n3cccc(C)c3nc2s1 (stereo not drawn)	0	0	-	-	-	0
CC(C)(C)c1ccc(OCCC(=O)NC2=NCCS2)cc1	0	0	8.91µM	0	3.55µM	0
Cc1cc(O)cc(O)c1C(=O)OC1(C)C(=O)C=C2C=C(/C=C/C(=O)O)OC=C2C1=O (stereo not drawn)	0	-	0	?	0	-
CCOc1cc2[nH]c(=S)n(CCCCC(=O)NCc3ccco3)c(=O)c2cc1OCC	0	0	-	0	0[0.365 µM]	0
CCOc1ccc(OCC(=O)c2c(O)c3ccccc3oc2=O)cc1	0	?	0	28µM	0	0
Cn1cc(C(=O)c2ccc(Cl)cc2Cl)cc1C(=O)N/N=C(\N)COc1ccc(Cl)cc1Cl	0	0	4µM	0	1.4µM	0
CN(C)CCNc1ncnc2sc(-c3ccccc3)cc12	-	0	0	0	0	0
COCCN1Cc2cccc(C(=O)Nc3ccc(Cl)cc3Cl)c2C1=O	0	0	-	-	-	0
CCOc1ccc(OC(=O)c2c(-c3ccccc3Cl)noc2C)cc1	0	0	-	-	-	0
CCCC(=O)Nc1c(-c2ccccc2OC)c(=O)c2ccccc2n1C	0	0	0	0	0	0
CCC1CN(S(=O)(=O)c2cc(-c3cc(C)no3)ccc2C)c2cc(Cl)ccc2O1 (stereo not drawn)	0	0	-	-	-	0
CCOCCCNC(=O)c1ccc2c(c1)NC(=O)C(CS(=O)(=O)Cc1ccc(F)cc1Cl)N2 (stereo not drawn)	0	7.1µM	-	-	-	0
COc1cc(S(=O)(=O)NCCc2c(C)[nH]c3ccccc23)c(C)cc1C	0	0	-	-	-	0
SMILES	Epigenetic reg	ClpP mod	Gal4-VP16 FLuc	Sfp inh	RORg inh	PINK1 expr mod
Cc1ccc2[nH]c3c(=O)n(CC(=O)N4CCN(c5ccccc5F)CC4)ncc3c2c1	0	0	-	-	-	0
Cc1ccc(-c2csc3ncnc(SCc4ccc(C(=O)O)cc4)c23)cc1	0	-	4.5µM	50µM	2.8µM	0
COC(=O)c1cc(=O)n(-c2ccc(F)cc2)c(=Nc2ccc(F)cc2)s1	0	0	16µM	0	?	0
O=C(COc1ccccc1F)Nc1ccc2nc(SCC(=O)N3CCc4ccccc43)sc2c1	0	0	-	-	-	0
O=C(NC(=S)NC(c1ccccc1)c1ccncc1)c1ccccc1 (stereo not drawn)	0	0	?	0	11µM	0
CN(C)c1ncnc2ccc(-c3ccccc3C#N)cc12	0	-	0	0	0	0
Oc1c(C(Nc2ccccn2)c2ccccn2)ccc2cccnc12 (stereo not drawn)	3.5µM	0	2.2µM	0	1.1µM	0
CN(C)c1ccc(C=Nc2ccc(/C=C3\C=Cc4ccccc43)cc2)cc1	-	0	-	-	-	0
COc1ccc(-c2ccc(/C=C3/C(=N)N4C=CSC4=NC3=O)o2)c([N+](=O)[O-])c1	0	0	3.5µM	0	2.5µM	?
O=C(CSc1nnc(Cc2cccs2)n1Cc1ccco1)Nc1ccc(Br)cc1	0	0	0	14µM	0	0
CCOc1ccc(/C=N/O)cc1	0	0	0	0	0	0
CCOC(=O)COc1ccc(CC)cc1C(=O)c1ccn2nc(-c3ccccc3)cc2n1	0	0	-	-	-	0
Cc1cc(Nc2cccc(C(F)(F)F)c2)nc2ccc(NC(=O)c3cncc(Br)c3)cc12	?	0	-	-	-	?
COc1cc(C(=O)OCCCOC(=O)c2cc(OC)c(OC)c(OC)c2)cc(OC)c1OC	-	0	0	0	0	0
Cc1ccc(NC(=O)CSc2ccc(-c3cccs3)nn2)cc1Cl	?	0	-	-	-	0
CCOc1ccccc1N1CCN(C(=O)CNC(=O)c2ccc(OC)c(OC)c2)CC1	-	-	0	0	0	0
N/C(=N\NC(=O)c1ccc(F)cc1)c1cc2ccccc2oc1=O	0	0	?	0	3.5µM	0
COc1ccc2c(c1)Cc1sc(NC(=O)c3cccc(F)c3)nc1-2	0	0	-	-	-	0
NNc1ccc(Cc2ccc(Cl)cc2Cl)nn1	0	-	?	0	3.5µM	0
Cc1c(NC(=O)COC(=O)c2ccc[nH]c2=O)c(=O)n(-c2ccccc2)n1C	0	18µM	0	0	0	0
Cc1ccc(/C=C\c2nccc3c2[nH]c2ccccc23)cc1	0	0	3.2µM	?	0.63µM	0
C=CCn1c(O)c(N=NC(=S)Nc2cccc(C)c2)c2ccccc21	0	0	0.45µM	0	0.25µM	?
CN(C)c1ccc(CNC(=O)C2CCCN(S(=O)(=O)c3ccc4c(c3)oc(=O)n4C)C2)cc1 (stereo not drawn)	0	0	-	-	-	0
